From the supplement of paper PMC12297408
A number with no mark means an inactive call.

system: Plasmodium falciparum NF54/iGP1_RE9H ulg8 stage V gametocytes; experiment: gametocyte viability (luciferase signal relative to DMSO control) (% of DMSO control); higher = less gametocytocidal activity, active = 50 or less; details: concentration: 1 µM; exposure time: 72 h
Method in brief: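 NF54/iGP1_RE9Hulg8 stage V gametocytes (day 12; ~2.5% gametocytemia, 3% hematocrit) in medium with 0.5% Albumax II were added to 96-well plates of nanolitre-spotted compounds (10 mM DMSO stocks), giving 10 µM or 1 µM, one well each. Plates were incubated 72 h at 37 °C. Then 90 µl was mixed with 10 µl D-luciferin (30 mg/ml) and luminescence was read on an IVIS Lumina II. Viability is relative to the mean of plate DMSO vehicle controls.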

Row | Structure (SMILES) | gametocyte viability
1 | O=C(Nc1c[nH]nc1-c1nc2ccc(CN3CCOCC3)cc2[nH]1)NC1CC1 | 131
2 | N#CC(C#N)=C(N)/C(C#N)=C/c1cc(O)c(O)c(O)c1 | 110
3 | N#CC1(c2ccc(NC(=O)c3cccnc3NCc3ccncc3)cc2)CCCC1 [Apatinib (YN968D1)] | 96
4 | Cc1cn(-c2cc(NC(=O)c3ccc(C)c(Nc4nccc(-c5cccnc5)n4)c3)cc(C(F)(F)F)c2)cn1 [Nilotinib (AMN-107)] | 111
5 | Nc1ncnc2c1c(I)cn2[C@@H]1O[C@H](CO)[C@@H](O)[C@H]1O [5-Iodotubericidin] | 103
6 | COC(=O)Nc1ccc(-c2nc(N3CCOCC3)c3cnn(C4CCN(C(=O)OC)CC4)c3n2)cc1 | 97.3
7 | COc1cc(Nc2ncc(F)c(Nc3ccc4c(n3)NC(=O)C(C)(C)O4)n2)cc(OC)c1OC | 99.8
8 | CCCNC(=O)Nc1ccc(Oc2ncnc3cc(OC)c(OC)cc23)cc1Cl | 97.6
9 | Cc1cc(Nc2nc(N[C@@H](C)c3ccc(F)cc3)c(C#N)cc2F)n[nH]1 | 97.5
10 | COc1cc2ncc(-c3ccccc3)nc2cc1OC | 99.5
11 | Cc1cc(Nc2cc(N3CCN(C)CC3)nc(Sc3ccc(NC(=O)C4CC4)cc3)n2)n[nH]1 [VX-680 (MK-0457, Tozasertib)] | 97.5
12 | CC(C)(C)c1cc(C=C(C#N)C(N)=S)cc(C(C)(C)C)c1O | 103
13 | Cc1cc(Nc2cc(CN3CCOCC3)c3nc(C)c(Cc4ccc(Cl)cc4F)n3n2)n[nH]1 | 95.6
14 | CC(C)n1cnc2c(NCc3ccccc3)nc(NCCO)nc21 [N9-isopropyl-olomoucine] | 92.7
15 | COc1cc2c(Oc3ccc(NC(=O)C4(C(=O)Nc5ccc(F)cc5)CC4)cc3F)ccnc2cc1OCCCN1CCOCC1 | 86.7
16 | CC[C@H](Nc1ncnc2[nH]cnc12)c1nc2cccc(F)c2c(=O)n1-c1ccccc1 | 95.1
17 | N#C/C(=C\c1ccc(O)c(O)c1)C(=O)Nc1ccccc1 | 99.6
18 | COc1ccc(S(=O)(=O)N(C(C)=O)c2ccccc2/C=C/c2cc[n+]([O-])cc2)cc1 | 98
19 | COc1cc2c(N3CCN(C(=O)Nc4ccc(OC(C)C)cc4)CC3)ncnc2cc1OCCCN1CCCCC1 [Tandutinib (MLN518)] | 98.8
20 | CC(=O)Nc1cccc(-n2c(=O)n(C3CC3)c(=O)c3c(Nc4ccc(I)cc4F)n(C)c(=O)c(C)c32)c1 | 102

Row | Structure (SMILES) | gametocyte viability
21 | O=S(=O)(c1cccc2cnccc12)N1CCCNCC1 | 101
22 | O=S(=O)(c1cccc2c(Cl)cccc12)N1CCCNCC1 | 93.2
23 | Cn1c(=O)c(F)c(Nc2ccc(I)cc2F)c2c(=O)n(C[C@@H](O)CO)cnc21 | 108
24 | CO[C@H]1C[C@@H]2CC[C@@H](C)[C@@](O)(O2)C(=O)C(=O)N2CCCC[C@H]2C(=O)O[C@H]([C@H](C)C[C@@H]2CC[C@@H](OP(C)(C)=O)[C@H](OC)C2)CC(=O)[C@H](C)/C=C(\C)[C@@H](O)[C@@H](OC)C(=O)[C@H](C)C[C@H](C)/C=C/C=C/C=C/1C [Deforolimus (Ridaforolimus)] | 90.2
25 | O=C1Nc2ccc(I)cc2/C1=C/c1cc(Br)c(O)c(Br)c1 | 92.1
26 | CNC(=O)c1cc(COc2nnc(Nc3ccc(Cl)cc3)c3ccoc23)ccn1 [Telatinib (BAY 57-9352)] | 115
27 | C[C@@H](Oc1cc(-n2cnc3ccc(CN4CCN(C)CC4)cc32)sc1C(N)=O)c1ccccc1C(F)(F)F | 103
28 | Cc1[nH]c(/C=C2\C(=O)Nc3ccc(S(=O)(=O)N(C)c4cccc(Cl)c4)cc32)c(C)c1C(=O)N1CCN(C)CC1 | 107
29 | COc1cc2nccc(Oc3ccc(NC(=O)Nc4ccc(F)cc4F)c(F)c3)c2cc1OC | 94.9
30 | O=c1ncn2nc(Sc3ccc(F)cc3F)ccc2c1-c1c(Cl)cccc1Cl | 95.2
31 | CC[C@@H]1C(=O)N(C)c2cnc(Nc3ccc(C(=O)NC4CCN(C)CC4)cc3OC)nc2N1C1CCCC1 | 80.6
32 | CCc1cccc(CC)c1NC(=O)N1Cc2[nH]nc(NC(=O)c3ccc(N4CCN(C)CC4)cc3)c2C1 | 109
33 | CC1CNCCN1S(=O)(=O)c1cccc2cnccc12 (stereo not given) | 97.5
34 | Cc1cc(Nc2cc(N3CCN(C)CC3)nc(/C=C/c3ccccc3)n2)n[nH]1 | 90.7
35 | CO[C@@H](C(=O)N1Cc2[nH]nc(NC(=O)c3ccc(N4CCN(C)CC4)cc3)c2C1)c1ccccc1 | 89.5
36 | NC(=O)c1ccc(-c2nc(-c3ccccn3)c(-c3ccc4c(c3)OCO4)[nH]2)cc1 | 101
37 | Cc1nc(N)sc1-c1ccnc(Nc2ccc(N3CCOCC3)cc2)n1 | 107
38 | O=Nc1c(-c2c(O)[nH]c3ccccc23)[nH]c2ccccc12 [Indirubin-3'-monooxime] | 90.1
39 | COc1cc2nccc(Oc3ccc(NC(=O)Nc4cc(C)on4)c(Cl)c3)c2cc1OC [Tivozanib (AV-951)] | 94
40 | C#Cc1cccc(Nc2ncnc3cc(OCCOC)c(OCCO)cc23)c1 [OSI-420 (Desmethyl Erlotinib)] | 92.8
